Most compounds without a hit are left out; they make up all but 12% or so of the library.
SARS PLP yeast: qHTS of Yeast-based Assay for SARS-CoV PLP. S. cerevisiae expressing SARS-CoV PLpro, growth rescue. 330,000 compounds, 0.19% hits. AID 485353, 2010. Potency, µM (titrated, usually from 32.9 µM), without a hit: at the highest dose activity, positive = growth rescue, actives largely listed as activators; calls by dose curve; note: 0% is about no effect; nearly all actives have a fitted effect of over 55% in size
Sm TGR inh: qHTS Assay for the Inhibitors of Schistosoma Mansoni Peroxiredoxins; Schistosoma mansoni thioredoxin glutathione reductase (TGR), Q962Y6; purified TGR, DTNB reduction, TNB absorbance 405 nm; Potency, µM (highest dose often 114 µM), inactives show top-dose activity change, negative = inhibition, hits mostly inhibitors; 360,000 compounds, 3% hits; note: % is set by controls: 0 for no effect and ±100 for the full control effect; nearly all actives have a fitted effect of over 60% in size
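First, TGR (20 nM dispensed) and NADPH were mixed with compound. Second, a 15 min room-temperature incubation followed. Third, further NADPH and then DTNB were added to start the reaction. Finally, TNB absorbance was monitored kinetically.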
AmpC inh no detg: qHTS Inhibitors of AmpC Beta-Lactamase (assay without detergent). AmpC nitrocefin hydrolysis, absorbance 480 nm, 0.0001% Triton. 330,000 compounds, 0.52% hits. Potency, µM (doses to about 57.1 µM), for inactives: at the top dose activity change, negative = inhibition, usual class: inhibitors. P00811;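 note: plate controls were no compound for no effect and no enzyme for full effect; nearly all actives have a fitted effect of over 20% in size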
Target sequence (P00811 whole entry, looked up): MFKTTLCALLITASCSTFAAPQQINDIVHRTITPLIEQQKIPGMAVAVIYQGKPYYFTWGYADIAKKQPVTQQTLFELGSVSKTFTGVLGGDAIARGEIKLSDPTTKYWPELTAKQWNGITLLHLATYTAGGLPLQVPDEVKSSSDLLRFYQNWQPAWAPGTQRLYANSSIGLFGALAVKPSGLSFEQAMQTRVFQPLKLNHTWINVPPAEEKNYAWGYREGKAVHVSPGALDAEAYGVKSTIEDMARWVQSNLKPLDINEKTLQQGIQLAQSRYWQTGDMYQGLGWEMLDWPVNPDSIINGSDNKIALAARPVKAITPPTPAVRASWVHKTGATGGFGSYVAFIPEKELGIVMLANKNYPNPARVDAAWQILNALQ
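AmpC (5.3 nM in the dispensed reagent) in 20 mM phosphate pH 7.0 with 0.01% (detergent screen) or 0.0001% Triton X-100 was preincubated with compounds for 15 min at room temperature. Nitrocefin was then added from an 800 uM solution, and hydrolysis was followed at 480 nm.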
Pf growth 48h: Primary qHTS for delayed death inhibitors of the malarial parasite plastid, 48 hour incubation; P. falciparum luciferase growth in erythrocytes, 48 h; Potency, µM (top dose mostly 28.7 µM), inactives show top-dose activity change, negative = inhibition, usual class: inhibitors; 310,000 compounds, 5.9% hits; AID 504832, 2011; note: % is set by controls: 0 for no effect and ±100 for the full control effect
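Compounds are pin-transferred into medium, infected erythrocytes (2% hematocrit, 0.1% parasitemia final) are added, and plates sit one parasite generation at 37 C in 5% CO2. Detection reagent is then added and luminescence measured.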
AmpC inh detg: qHTS Inhibitors of AmpC Beta-Lactamase (assay with detergent); AmpC hydrolysis of nitrocefin, absorbance 480 nm, 0.01% Triton; Potency, µM (top dose mostly 114 µM), inactives show top-dose activity change, negative = inhibition, hits mostly inhibitors; 370,000 compounds, 0.041% hits;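 note: 0% = no-compound wells and -100% = no-enzyme wells; nearly all actives have a fitted effect of over 25% in size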
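AmpC (5.3 nM in the dispensed reagent) in 20 mM phosphate pH 7.0 with 0.01% (detergent screen) or 0.0001% Triton X-100 was preincubated with compounds for 15 min at room temperature. Nitrocefin was then added from an 800 uM solution, and hydrolysis was followed at 480 nm.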
Pf growth 96h: Primary qHTS for delayed death inhibitors of the malarial parasite plastid, 96 hour incubation | 320,000 compounds, 6.9% hits | P. falciparum luciferase reporter growth, 96 h | AID 504834, 2011 | Potency, µM (doses to about 28.7 µM), without a hit: at the top dose activity change, negative = inhibition, actives largely listed as inhibitors; note: % is set by controls: 0 for no effect and ±100 for the full control effect
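Luminescence readout: decreased luciferase signal marks inhibited growth of reporter-expressing P. falciparum in infected red cells (2% hematocrit, 0.05% parasitemia final), exposed to compound two generations (96 h, 37 C, 5% CO2).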
The depositor's hits bear a star; ? = inconclusive; · = no result given. Unless noted, calls come from the whole dose curve; as a rule, active = well fitted curve in the direction sought with a large enough effect; inconclusive = small, poorly fitted or top-dose-only effect, or another doubt; inactive = no such curve, though single readings can be large; an effect the other way counts as inactive or inconclusive. Potency is the fitted concentration of half-maximal effect.

SMILES | SARS PLP yeast | Sm TGR inh | AmpC inh no detg | Pf growth 48h | AmpC inh detg | Pf growth 96h
CCNC(=S)N/N=C1\CCCCc2ccccc21 | -30% | ? | -55% | 12µM* | -6% | ?
Cc1c(Cl)cccc1NS(=O)(=O)c1ccc(-c2cnc(C3CC3)o2)cc1 | · | 1% | · | · | 15% | ·
C#CC(C)(CC)NC(=O)c1cc2nc(C3CC3)cc(C(F)(F)F)n2n1 (configuration not stated) | -3% | -9% | 3% | -14% | 5% | 12%
Brc1ccc2nc(SCCOc3ccccc3)[nH]c2c1 | · | -1% | · | · | -1% | ·
Cc1cccc(OC(=O)CSc2nnc(CNC(=O)c3ccccc3)o2)c1C | · | -6% | · | · | 1% | ·
O=C(Nc1ccc(O)c(-c2nc3ccccc3o2)c1)C1(c2ccc(Cl)cc2)CCCC1 | -4% | 0% | -51% | 2.3µM* | ? | ?
CCOC(=O)C1=C(C)NC2=C(C(=O)CCC2)C1c1cc(OC)ccc1OC (configuration not stated) | 11% | -2% | -17% | -12% | -7% | ·
COc1ccccc1CNCc1cccc(Oc2ccccc2)c1 | 0% | · | 1% | 20% | 0% | ?
CCOc1ccc(Nc2cc(C)nc3nc(Cc4ccc(Cl)cc4)nn23)cc1 | · | 2% | · | · | 14% | ·
O=S(=O)(NCc1nc2cccnc2n1Cc1ccccc1Cl)c1ccc(F)c(Cl)c1 | · | -1% | · | · | -1% | ·
Fc1ccc(CNc2cc(-c3ccccc3)nc3nncn23)cc1 | · | -3% | · | · | 14% | ·
CC(C)(C)OC(=O)N1CCC(c2c(C(=O)N3CCCCC3)cnn2-c2ccccc2Cl)CC1 | · | 0% | · | · | -5% | ·
COC(=O)c1cc2sc(C)cc2n1CC(=O)Nc1ccc(C)cc1Cl | · | 6% | · | · | 1% | ·
COC(=O)c1ccc(CNC(=O)CSc2nnc(COc3ccccc3)n2C)o1 | -6% | -11% | -3% | -15% | -6% | 17%
Cc1nn2c(NC(C)C)c3c(nc2c1-c1ccccc1)CCC3 | -1% | 5% | 27% | ? | 2% | ?
CCc1nnc(SCC(=O)Nc2ccc(N3CCN(S(C)(=O)=O)CC3)cc2)o1 | 0% | -15% | 0% | 30% | 6% | ?
COc1ccc2c(c1)sc(=NC(=O)CS(=O)(=O)c1ccc(F)cc1)n2C | 0% | -1% | -39% | 9.3µM* | -14% | 4.1µM*
CCOC(=O)c1ccc(NC(=O)CC2C(=O)N(c3ccc(F)cc3)C(=O)N2CCC(C)C)cc1 (configuration not stated) | -21% | ? | 4% | · | -3% | 5.9µM*
CC(Oc1ccccc1)C(=O)Nc1cc(Cl)ccc1-n1cncn1 (configuration not stated) | 1% | 6% | 3% | 3.7µM* | ? | 2.3µM*
Cc1c(Cc2ccccc2)c(=O)oc2cc(OC(C)C(=O)NCC3CCC(C(=O)O)CC3)c(Cl)cc12 (configuration not stated) | -5% | -1% | -14% | -15% | -10% | 10µM*
CCCCCCN1C2=NCCN2c2ccccc21 | 0% | 29% | 6% | 15µM* | -6% | ·
CC1(C)Cc2c(C#N)c(OCC(=O)c3ccccc3)nc(-c3ccoc3)c2CO1 | -3% | -2% | -5% | -9% | -15% | 15%
CCOc1ccc(-n2c(Cc3cc(=O)[nH]c(=O)[nH]3)nnc2SC(C)C(=O)OC)cc1 (configuration not stated) | 3% | -34% | -3% | · | -16% | 9.3µM*
CN(C)c1ccc(NC(=O)Cn2nnc3sc4c(c3c2=O)CCC(C(C)(C)C)C4)cc1 (configuration not stated) | · | -8% | · | · | 15% | ·
CC1(c2ccccc2)CC(C)(C)N(C(=O)C2CCCO2)c2ccccc21 (configuration not stated) | -41% | -11% | 76% | · | 0% | 2.3µM*
SMILES | SARS PLP yeast | Sm TGR inh | AmpC inh no detg | Pf growth 48h | AmpC inh detg | Pf growth 96h
C#CCNC(=O)C1=C[C@H](c2ccc(C(F)(F)F)cc2)C[C@H](OCc2ccc(CO)cc2)O1 | -3% | 40µM* | 99% | ? | -2% | ?
O=C(O)c1nn(-c2cccc(C(F)(F)F)c2)ccc1=O | 2% | 0% | -10% | · | -11% | 19%
COc1ccccc1/C=C/C1(C(=O)NC2CCCC2)CC(=O)N1c1ccc(F)cc1 (configuration not stated) | 1% | -30% | 44% | 10µM* | -1% | 32%
N#CC1=C(S)N(c2ccccc2)C(c2ccc(-c3ccccc3Cl)o2)NC1=O (configuration not stated) | -1% | -15% | ? | 0% | 3% | -11%
COc1cc(NC(=O)c2ccc(OC)c([N+](=O)[O-])c2)ccc1NC(=O)c1cccs1 | -10% | -6% | -37% | 19% | -3% | -9%
CCCCn1c(-c2cccc(Br)c2)nc2cc3[nH]c(=O)c(C(C)C)nc3cc21 | -6% | -20% | 47% | ? | ? | 6.6µM*
O=C(Nc1ccncc1)c1ccc(F)cc1 | 1% | 6% | -18% | · | -8% | 5.2µM*
COc1ccc(-n2nc3cc(N)c(Br)cc3n2)cc1 | 0% | 4% | -29% | 205% | ? | ?
Cc1ccc(OCCn2cc(Br)c(=O)[nH]c2=O)cc1 | -1% | 0% | 2% | -24% | 3% | 9.3µM*
COc1ccc(S(=O)(=O)N2N=C(c3cccc(NS(C)(=O)=O)c3)CC2c2ccco2)cc1 (configuration not stated) | 3% | 22µM* | -36% | -11% | -2% | 13µM*
Cc1nn2c(NCCCN(C)C)c3c(nc2c1-c1ccccc1)CCCC3 | -1% | 20% | 27% | 15µM* | -5% | 8.3µM*
CC(C)CC(=O)Nc1ccc(C(=O)OCc2cc(=O)n3nc(C(C)C)sc3n2)cc1 | · | -4% | · | · | -4% | ·
NC(=O)c1nsc(C(=O)N(c2ccc(F)cc2)C(C(=O)NCC2CCCO2)c2c[nH]c3ccccc23)c1N (configuration not stated) | 1% | 25µM* | 20% | ? | 1% | ?
CC(=O)N1CCN(C(=O)c2ccc(C)c(S(=O)(=O)N3CCCCC3)c2)CC1 | 0% | · | 13% | · | · | ·
NC(N)=NS(=O)(=O)c1ccc(NC(=S)NC(=O)c2ccc(Br)cc2)cc1 | -2% | -35% | -35% | 2% | ? | -28%
CCCSC1=N/C(=C\C=C\c2ccco2)C(=O)S1 | -24% | 32µM* | -13% | 2% | -7% | 15%
CCOc1cc(C(=O)O)cc(Cl)c1OCC#N | -1% | -8% | -32% | 6% | ? | 7.4µM*

From PubChem BioAssay
